Test [1] in a line: E. coli DRC41 culture turbidity changes, primary screen, E. coli filamentation inducer project, strain DRC41, OD650, 48 h (AID 1152).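 Further: E. coli MC1000 strain DRC41 lacking acrAB efflux pump and sulA.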 The settings on record: E. coli DRC41 (acrAB sulA), higher = more signal, called active from +8 up or from −8 down.
Test [2] in a line: small-molecule binders of probe aLefty1, primary screen, biochemical, small-molecule microarray, 635/667 nm fluorescence (AID 1153).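 Further: score merges spot fluorescence with signal-to-noise ratio from the scanned slide images.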 The settings on record: higher = more signal.
Test [3] in a line: PSAC antagonists in infected red cells, primary screen, cell-based, P. falciparum Indochina, OD700, 1 h (AID 1154). To be noted: P. falciparum Indochina infected RBC osmotic lysis, higher = more signal, called active from +8 up or from −8 down.
A short description of test [4]: PSAC antagonists in infected red cells, primary screen, cell-based, P. falciparum Indochina, OD700, 2 h (AID 1155).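 Further: lysis reports solute entry through the parasite surface anion channel PSAC; channel blockers reduce lysis of infected cells.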 To be noted: P. falciparum Indochina infected erythrocytes, osmotic lysis OD700; higher = more signal, called active from +8 up or from −8 down.
A short description of test [5]: osmotic lysis modulators in infected erythrocytes, primary screen, PSAC antagonist project, cell-based, P. falciparum Indochina, OD700, 3 h (AID 1156). To be noted: higher = more signal, called active from +8 up or from −8 down.
Test [6] can be described thus: PSAC antagonists in infected red cells, primary screen, cell-based, P. falciparum Indochina, OD700, 18 h (AID 1157). To be noted: P. falciparum Indochina infected erythrocytes, osmotic lysis OD700, 18 h; higher = more signal, called active from +8 up or from −8 down.
The nature of test [7]: modulators of S6 phosphorylation in cells, primary screen, cell-based, A549, cytoblot, luminescence, serum-stimulated (AID 1158).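 Further: serum-stimulated A549 lung adenocarcinoma cells; signal is phosphorylated S6 detected by cytoblot immunostaining with HRP secondary.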 To be noted: A549 phospho-S6 cytoblot, 5 h, higher = more signal.
The target in test [8] is NADPH oxidase 2 (Homo sapiens) (UniProt P04839). The test can be described thus: NOX2-dependent H2O2 signal modulators, primary screen, NOX inhibitor project, cell-based, HEK293-NOX2, PMA-stimulated, Amplex Red fluorescence (AID 1159). Further: test concentration not given here. To be noted: 45 min, higher = more signal, called active from +8 up or from −8 down.
Sequence of NADPH oxidase 2 (Homo sapiens) (P04839 whole entry, looked up): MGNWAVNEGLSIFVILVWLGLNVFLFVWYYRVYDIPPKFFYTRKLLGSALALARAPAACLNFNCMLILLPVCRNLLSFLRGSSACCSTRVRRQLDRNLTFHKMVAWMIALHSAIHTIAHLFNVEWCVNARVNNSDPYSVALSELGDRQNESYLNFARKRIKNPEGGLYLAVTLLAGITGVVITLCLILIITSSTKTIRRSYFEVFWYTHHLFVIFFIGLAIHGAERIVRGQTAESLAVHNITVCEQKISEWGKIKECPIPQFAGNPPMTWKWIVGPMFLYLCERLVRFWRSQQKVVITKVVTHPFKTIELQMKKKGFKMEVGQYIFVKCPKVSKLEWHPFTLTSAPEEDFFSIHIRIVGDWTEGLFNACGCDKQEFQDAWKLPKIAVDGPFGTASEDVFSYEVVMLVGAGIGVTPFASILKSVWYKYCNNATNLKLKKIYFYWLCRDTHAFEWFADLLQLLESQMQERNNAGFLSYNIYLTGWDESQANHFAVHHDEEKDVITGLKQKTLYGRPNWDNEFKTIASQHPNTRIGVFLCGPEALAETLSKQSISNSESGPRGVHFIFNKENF
Test [9] addresses NADPH oxidase 4 (Homo sapiens) (UniProt Q9NPH5). Description: NOX4-dependent H2O2 signal modulators, primary screen, NOX inhibitor project, cell-based, HEK293-NOX4, tetracycline-induced, Amplex Red fluorescence (AID 1160). To be noted: 45 min, higher = more signal, called active from +8 up or from −8 down.
The target in test [10] is NADPH oxidase 5 (Homo sapiens) (UniProt Q96PH1). Description: NOX5-dependent H2O2 signal modulators, primary screen, NOX inhibitor project, cell-based, HEK293-NOX5, Amplex Red fluorescence (AID 1161). To be noted: HEK293-NOX5, ionomycin, 45 min, higher = more signal.
Sequence of NADPH oxidase 5 (Homo sapiens) (Q96PH1 whole entry, looked up): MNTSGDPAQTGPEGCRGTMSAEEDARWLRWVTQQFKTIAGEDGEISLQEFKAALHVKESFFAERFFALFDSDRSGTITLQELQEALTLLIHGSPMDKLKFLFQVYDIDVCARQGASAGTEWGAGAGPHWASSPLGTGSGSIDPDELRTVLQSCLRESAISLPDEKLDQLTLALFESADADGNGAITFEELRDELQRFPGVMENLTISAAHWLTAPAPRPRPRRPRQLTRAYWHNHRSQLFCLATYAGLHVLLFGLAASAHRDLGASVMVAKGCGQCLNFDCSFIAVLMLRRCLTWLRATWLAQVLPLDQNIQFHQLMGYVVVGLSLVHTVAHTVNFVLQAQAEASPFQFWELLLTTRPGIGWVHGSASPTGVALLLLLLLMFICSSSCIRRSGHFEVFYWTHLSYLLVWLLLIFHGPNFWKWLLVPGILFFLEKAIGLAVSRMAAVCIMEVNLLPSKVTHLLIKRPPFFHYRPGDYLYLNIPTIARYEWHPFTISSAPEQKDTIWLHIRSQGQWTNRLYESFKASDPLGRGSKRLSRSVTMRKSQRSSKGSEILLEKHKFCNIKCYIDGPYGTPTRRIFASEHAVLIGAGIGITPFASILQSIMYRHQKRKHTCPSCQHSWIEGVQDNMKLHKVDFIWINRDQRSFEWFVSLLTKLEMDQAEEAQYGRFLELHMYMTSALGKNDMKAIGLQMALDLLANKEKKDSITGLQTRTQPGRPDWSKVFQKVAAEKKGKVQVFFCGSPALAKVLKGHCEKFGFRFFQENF
Test [11] can be described thus: A549 cell viability effects, profiling panel, calcein-AM fluorescence, 48 h, basal (AID 1162). Further: test concentration not given here. To be noted: higher = more signal.
Test [12] is described as follows: adipocyte viability effects, profiling panel, cell-based, 3T3-L1 adipocytes, calcein-AM fluorescence, 48 h, basal (AID 1163). Further: test concentration not given here. To be noted: 3T3-L1 adipocytes viability, higher = more signal.
Test [13] in a line: HepG2 cell viability effects, profiling panel, calcein-AM fluorescence, 48 h, basal (AID 1164). Further: test concentration not given here. To be noted: higher = more signal.
Test [14] in a line: MM1S cell viability effects, profiling panel, calcein-AM fluorescence, 48 h, basal (AID 1165).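 Further: viability of MM1S multiple myeloma cells under basal unstimulated conditions; test concentration not given here.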 To be noted: higher = more signal.
The nature of test [15]: basal RPMI8226 viability, no added stimulus, profiling panel, cell-based, calcein-AM fluorescence, 48 h, PK04 Diversity Set (AID 1166).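 Further: cells grown under basal conditions without added stimulus; test concentration not given here.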 The settings on record: RPMI8226 myeloma viability, higher = more signal.
Test [16] can be described thus: basal HepG2 mitochondrial membrane potential changes, profiling panel, cell-based, JC-1 fluorescence, 24 h, 100 nL compound (AID 1167). Further: test concentration not given here. The settings on record: higher = more signal.
A short description of test [17]: basal 3T3-L1 adipocyte mitochondrial potential changes, profiling panel, cell-based, JC-1 fluorescence, 3T3-L1 adipocytes, 24 h, 100 nL compound (AID 1168). Further: test concentration not given here. The settings on record: JC-1 mitochondrial fluorescence, higher = more signal, called active from +8 up or from −8 down.
A short description of test [18]: basal RPMI8226 mitochondrial membrane potential changes, profiling panel, cell-based, JC-1 fluorescence, 24 h, 100 nL compound (AID 1169). Further: test concentration not given here. To be noted: RPMI8226 myeloma, JC-1 mitochondrial potential fluorescence, higher = more signal.
Test [19] is described as follows: basal MM1S mitochondrial membrane potential changes, profiling panel, cell-based, JC-1 fluorescence, 24 h, 100 nL compound (AID 1170). Further: test concentration not given here. The settings on record: higher = more signal.
A short description of test [20]: A549 lung cancer cell viability effects, profiling panel, resazurin fluorescence, 24 h, PK04 Diversity Set (AID 1171). Further: test concentration not given here. To be noted: higher = more signal, called active from +8 up or from −8 down. On the technique in general: The colour change of resazurin is a common sign of viable cells or microbes.

The source made the active and inactive calls.

Sequence of NADPH oxidase 4 (Homo sapiens) (Q9NPH5 whole entry, looked up): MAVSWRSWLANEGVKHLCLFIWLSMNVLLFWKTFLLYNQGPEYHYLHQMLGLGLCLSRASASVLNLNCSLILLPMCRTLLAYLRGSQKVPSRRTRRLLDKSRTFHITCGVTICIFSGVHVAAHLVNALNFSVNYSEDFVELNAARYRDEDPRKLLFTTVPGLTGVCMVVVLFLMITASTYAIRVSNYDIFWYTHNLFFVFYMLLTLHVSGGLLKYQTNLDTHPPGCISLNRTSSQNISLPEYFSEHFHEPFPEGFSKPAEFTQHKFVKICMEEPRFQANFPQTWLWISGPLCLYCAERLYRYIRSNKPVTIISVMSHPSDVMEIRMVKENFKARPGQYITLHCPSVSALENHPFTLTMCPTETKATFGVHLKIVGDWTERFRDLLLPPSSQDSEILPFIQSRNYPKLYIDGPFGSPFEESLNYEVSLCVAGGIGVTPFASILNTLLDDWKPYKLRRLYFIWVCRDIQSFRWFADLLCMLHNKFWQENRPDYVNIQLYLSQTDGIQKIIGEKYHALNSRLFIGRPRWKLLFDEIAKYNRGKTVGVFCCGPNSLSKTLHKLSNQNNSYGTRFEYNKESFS

Turning to `O=C1C2C=CC(C(O)c3ccc(F)cc3)N(Nc3ccccc3F)C2C(=O)N1c1ccccc1` (stereo not given), the z-score in test [1] is -1.13 (inactive); in test [3], 6.83 (inactive); in [4], 1.4 (inactive); in [5], -0.196 (inactive); in test [6] it was 0.998 (inactive); in [7], -1.06. The z-score is -2.22 (inactive) in test [8]; -4.97 (inactive) in test [9]; -2.17 in test [10]; -1.39 in test [11]; -1.1 in [12]; -1.47 in test [13]. For the same molecule, the z-score in test [14] is -0.389; in [15], -0.233; in test [16] it was -1.73; in test [17] it was -1.08 (inactive); in test [18], -0.143; in [19], 0.396. Further, the z-score in test [20] was 0.0853 (inactive). This molecule gave a composite z-score in test [2] of 0.336.

`[N-]=[N+]=NCc1ccccc1[C@H]1OC(c2ccc(OCCCO)cc2)=N[C@@]1(Cc1ccccc1)C(=O)NCc1ccccc1`: the z-score in [1] was 0.336 (inactive); in test [3], 27.6 (active); in test [4], 23.5 (active); in test [5], 1.96 (inactive); in test [6], 1.77 (inactive); in test [7], -0.669. The z-score in [8] was 1.08 (inactive); in [9] it was 0.113 (inactive); in [10], -0.549; in [11] it was -0.649; in test [12], 0.399; in [13] it was 0.71. The z-score in [14] is -2.04; in test [15], -3.49; in [16] it was 0.343; in test [17] it was 0.544 (inactive); in test [18], -1.35; in test [19], -0.765. For the same molecule, in [20], the z-score was 0.789 (inactive). The same molecule registered a composite z-score in test [2] of 0.22.

Take `CCCC=C(CCC)[C@@H](NS(=O)(=O)c1cccs1)c1ccc(C(=O)OC)cc1`: the z-score is -1.35 (inactive) in test [1]; 1.19 (inactive) in test [3]; 0.0633 (inactive) in [4]; 1.28 (inactive) in test [5]; 0.567 (inactive) in test [6]; -1.13 in [7]. The z-score in test [8] is -0.547 (inactive); in [9] it was -3.59 (inactive); in test [10] it was 0.708; in test [11] it was -3.9; in [12], 0.532; in test [13] it was -5.36. Also, the z-score was -3.33 in [14]; -4.74 in test [15]; -4.43 in test [16]; 1.24 (inactive) in [17]; -0.819 in [18]; -2.8 in test [19]. Besides, the z-score in test [20] was 4.56 (inactive). Besides, the composite z-score in test [2] came out at 0.133.

As to `COC(=O)[C@@]1(Cc2ccccc2)[C@H]2c3cc(C(=O)N(C)C)n(CCSCCO)c3C[C@H]2CN1C(=O)c1ccccc1`, the z-score in test [1] is -1.8 (inactive); in test [3] it was 1.02 (inactive); in [4], 0.187 (inactive); in test [5], 0.189 (inactive); in test [6] it was 0.496 (inactive); in [7] it was -0.199. Moreover, the z-score in [8] is 0.594 (inactive); in test [9], 0.597 (inactive); in test [10] it was -0.72; in test [11], 0.571; in test [12] it was -0.0167; in [13], -0.0301. In addition, the z-score is -0.614 in test [14]; -0.933 in [15]; -1.37 in [16]; -0.728 (inactive) in test [17]; 0.354 in [18]; -0.229 in [19]. Also, the z-score in test [20] was 0.0392 (inactive). The molecule further displayed a composite z-score in [2] of 0.138.

As to `CN1C(=O)C2C=CC(C(O)C3CC=CCC3)N(NC(=O)OC(C)(C)C)C2C1=O` (stereo not given), the z-score is -1.49 (inactive) in test [1]; 0.23 (inactive) in test [3]; 0.737 (inactive) in test [4]; -0.138 (inactive) in [5]; 0.312 (inactive) in [6]; -1.01 in [7]. Besides, the z-score in [8] was -0.92 (inactive); in [9], -0.861 (inactive); in test [10], -0.716; in [11], 0.414; in test [12] it was -0.61; in [13], -0.622. Further, the z-score in test [14] is -0.0764; in [15], -0.291; in test [16], -1.58; in test [17] it was -0.493 (inactive); in [18], 0.295; in [19] it was -0.121. Also, the z-score in test [20] is -0.111 (inactive). In addition, the composite z-score in test [2] is -0.168.

For the molecule `O=C1NC(=O)C2C1C=CC(C(O)C(c1ccccc1)c1ccccc1)N2Nc1ccc(Cl)cc1Cl` (stereo not given), the z-score is -1.53 (inactive) in test [1]; 8.4 (active) in [3]; 2.11 (inactive) in test [4]; 0.537 (inactive) in test [5]; 2.49 (inactive) in test [6]; -1.02 in test [7]. The z-score in test [8] is -0.421 (inactive); in test [9] it was -5.03 (inactive); in test [10] it was -2.4; in [11] it was -2.92; in [12], 0.205; in test [13], -2.7. Besides, the z-score in [14] is -3.71; in test [15], -4.14; in test [16], -3.99; in test [17], -0.283 (inactive); in [18], -0.925; in test [19] it was -0.133. The z-score in [20] was -1.18 (inactive). The composite z-score in [2] turned out to be 0.42.

In the case of `N#Cc1ccc(NN2C(C(O)c3c(F)cccc3Cl)C=CC3C(=O)N(c4ccccc4)C(=O)C32)cc1` (stereo not given), the z-score is -0.857 (inactive) in [1]; 22 (active) in test [3]; 5.46 (inactive) in test [4]; 1.21 (inactive) in test [5]; 1.51 (inactive) in test [6]; -1.17 in test [7]. For the same molecule, the z-score in test [8] is -1.1 (inactive); in test [9], -3.86 (inactive); in test [10] it was -2.98; in test [11] it was 0.212; in [12], -0.684; in [13], 0.0972. The z-score in test [14] is -0.0928; in test [15] it was -0.91; in test [16], -1.41; in test [17] it was -1.82 (inactive); in test [18], -0.275; in test [19], -0.0893. Moreover, the z-score in test [20] is -0.0273 (inactive). Further, the composite z-score in [2] is 0.192.

With `CN(C)CCCNC(=O)[C@@]1(c2ccc([N+](=O)[O-])cc2)CC(=O)N(C2CCCCC2)[C@@H]1c1ccc(CO)cc1`, the z-score in [1] is 0.0097 (inactive); in [3], 1.31 (inactive); in test [4], 0.346 (inactive); in test [5], 2.09 (inactive); in [6], -0.0633 (inactive); in [7] it was -0.0223. The z-score in [8] is 1.84 (inactive); in test [9], 1.31 (inactive); in [10] it was 0.787; in test [11], 0.259; in test [12] it was -0.272; in test [13], 0.23. Besides, the z-score was -0.432 in [14]; -1.43 in test [15]; 0.259 in test [16]; 0.255 (inactive) in test [17]; 0.956 in test [18]; -0.435 in [19]. Moreover, in [20], the z-score is 0.497 (inactive). Moreover, the composite z-score in [2] worked out at 0.0793.

In the case of `CCC(CC)C(O)C1C=CC2C(=O)N(C)C(=O)C2N1Nc1ccccc1` (stereo not given), the z-score is -0.39 (inactive) in test [1]; 1.11 (inactive) in test [3]; 1.09 (inactive) in test [4]; 0.0973 (inactive) in test [5]; 0.951 (inactive) in test [6]; -0.835 in test [7]. Further, the z-score in test [8] is -1.73 (inactive); in [9] it was -3.49 (inactive); in test [10] it was -3.77; in [11] it was 0.095; in [12] it was -1.07; in [13], 0.597. For the same molecule, the z-score in [14] is -0.299; in test [15], -0.469; in [16], -0.843; in [17] it was -0.83 (inactive); in [18], -0.802; in test [19] it was 0.0765. Moreover, the z-score in test [20] was 0.78 (inactive). The molecule further yielded a composite z-score in [2] of 0.173.
